# PubChem BioAssay AID1159580 (chemical genetic matrix, 2015)
# Hit rate of the full screen: of about 5,500 compounds, about 2,000 (36%) were called active. Not shown: some 18% with an inconclusive outcome. No stated cut-off is given here; in the data, active means normalized growth mostly below about 0.91 (no sharp cut-off); inconclusive means no clear call, values can overlap the other calls; inactive means mostly above about 0.92. This is one part of the list.
# Experiment: chemical genetic growth profiling, strain panel (AID 1159580);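 further: tested at 20 µM; growth read once vehicle control cultures reached saturation at 30 °C; 1 = growth at the plate median or of vehicle wells; lower values mean less growth of the strain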
# Conditions: S. cerevisiae deletion strains, growth OD
smiles,measurement,setting,value
O=C(O)c1ccccc1Nc1ccccc1,normalized growth,"locus YAL013W, strain DEP1, active compounds read low",1.01 (inactive)
same,normalized growth,"locus YAL021C, strain ccr4, active compounds read low",0.953 (inactive)
same,normalized growth,"locus YAL026C, strain drs2, active compounds read low",0.921 (inactive)
same,normalized growth,"locus YAL030W, strain snc1, active compounds read low",0.94 (inactive)
same,normalized growth,"locus YAL040C, strain CLN3, active compounds read low",1.01 (inactive)
same,normalized growth,"locus YBL061C, strain skt5, active compounds read low",0.946 (inactive)
same,normalized growth,"locus YBR009C, strain hhf1, active compounds read low",0.992 (inactive)
same,normalized growth,"locus YBR023C, strain chs3, active compounds read low",0.951 (inactive)
same,normalized growth,"locus YBR171W, strain sec66, active compounds read low",0.894 (inactive)
same,normalized growth,"locus YBR231C, strain swc5, active compounds read low",0.966 (inactive)
same,normalized growth,"locus YBR279W, strain paf1, active compounds read low",0.964 (inactive)
same,normalized growth,"locus YCL011C, strain gbp2, active compounds read low",0.922 (inactive)
same,normalized growth,"locus YCL016C, strain dcc1, active compounds read low",0.961 (inactive)
same,normalized growth,"locus YCL061C, strain MRC1, active compounds read low",0.892 (active)
same,normalized growth,"locus YCL069W, strain vba3, active compounds read low",0.907 (active)
same,normalized growth,"locus YCR088W, strain abp1, active compounds read low",0.907 (active)
same,normalized growth,"locus YDL005C, strain med2, active compounds read low",0.957 (inactive)
same,normalized growth,"locus YDL040C, strain nat1, active compounds read low",0.944 (inactive)
same,normalized growth,"locus YDR001C, strain nth1, active compounds read low",0.892 (active)
same,normalized growth,"locus YDR069C, strain doa4, active compounds read low",1.01 (inactive)
same,normalized growth,"locus YDR137W, strain rgp1, active compounds read low",0.86 (inactive)
same,normalized growth,"locus YDR150W, strain NUM1, active compounds read low",0.994 (inactive)
same,normalized growth,"locus YDR159W, strain sac3, active compounds read low",0.957 (inactive)
same,normalized growth,"locus YDR195W, strain ref2",1.05 (inactive)
same,normalized growth,"locus YDR297W, strain sur2, active compounds read low",0.929 (inactive)
same,normalized growth,"locus YDR334W, strain swr1, active compounds read low",0.926 (inactive)
same,normalized growth,"locus YDR335W, strain msn5, active compounds read low",0.941 (inactive)
same,normalized growth,"locus YDR363W, strain ESC2, active compounds read low",1.01 (inactive)
same,normalized growth,"locus YDR392W, strain spt3, active compounds read low",0.852 (inactive)
same,normalized growth,"locus YEL003W, strain gim4, active compounds read low",0.924 (inactive)
same,normalized growth,"locus YEL037C, strain rad23, active compounds read low",0.913 (active)
same,normalized growth,"locus YEL061C, strain CIN8 (second series), active compounds read low",0.899 (active)
same,normalized growth,"locus YER002W, strain NOP16, active compounds read low",0.941 (inactive)
same,normalized growth,"locus YER015W, strain faa2, active compounds read low",0.947 (inactive)
same,normalized growth,"locus YER016W, strain bim1, active compounds read low",0.972 (inactive)
same,normalized growth,"locus YER111C, strain swi4, active compounds read low",0.908 (active)
same,normalized growth,"locus YER155C, strain BEM2 (second series), active compounds read low",0.909 (inactive)
same,normalized growth,"locus YFR010W, strain ubp6, active compounds read low",0.989 (inactive)
same,normalized growth,"locus YGL167C, strain pmr1, active compounds read low",0.92 (inactive)
same,normalized growth,"locus YGL173C, strain kem1, active compounds read low",0.954 (inactive)
same,normalized growth,"locus YGL227W, strain vid30, active compounds read low",0.909 (active)
same,normalized growth,"locus YGL240W, strain doc1, active compounds read low",0.985 (inactive)
same,normalized growth,"locus YGL253W, strain hxk2, active compounds read low",0.926 (inactive)
same,normalized growth,"locus YGR078C, strain PAC10, active compounds read low",0.964 (inactive)
same,normalized growth,"locus YHR013C, strain ard1, active compounds read low",0.989 (inactive)
same,normalized growth,"locus YHR027C, strain rpn1, active compounds read low",0.938 (inactive)
same,normalized growth,"locus YHR030C, strain SLT2, active compounds read low",0.482 (active)
same,normalized growth,"locus YHR079C, strain IRE1, active compounds read low",0.395 (active)
same,normalized growth,"locus YHR142W, strain chs7, active compounds read low",0.908 (inactive)
same,normalized growth,"locus YJL092W, strain hpr5, active compounds read low",0.893 (active)
same,normalized growth,"locus YJL095W, strain BCK1 (second series), active compounds read low",0.938 (inactive)
same,normalized growth,"locus YJL095W, strain BCK1, active compounds read low",0.502 (active)
same,normalized growth,"locus YJL115W, strain asf1, active compounds read low",0.901 (active)
same,normalized growth,"locus YJL129C, strain trk1, active compounds read low",0.847 (active)
same,normalized growth,"locus YJL154C, strain vps35, active compounds read low",0.894 (active)
same,normalized growth,"locus YJL164C, strain tpk1, active compounds read low",0.957 (inactive)
same,normalized growth,"locus YJL166W, strain qcr8, active compounds read low",0.97 (inactive)
same,normalized growth,"locus YJL187C, strain SWE1, active compounds read low",0.971 (inactive)
same,normalized growth,"locus YJR066W, strain TOR1, active compounds read low",0.392 (active)
same,normalized growth,"locus YKL160W, strain elf1, active compounds read low",0.938 (inactive)
same,normalized growth,"locus YKR026C, strain gcn3, active compounds read low",0.903 (active)
same,normalized growth,"locus YKR091W, strain srl3, active compounds read low",0.927 (active)
same,normalized growth,"locus YLL001W, strain dnm1, active compounds read low",0.966 (inactive)
same,normalized growth,"locus YLL026W, active compounds read low",0.934 (inactive)
same,normalized growth,"locus YLL041C, strain sdh2, active compounds read low",0.925 (active)
same,normalized growth,"locus YLR027C, strain aat2, active compounds read low",0.956 (inactive)
same,normalized growth,"locus YLR113W, strain HOG1, active compounds read low",0.291 (active)
same,normalized growth,"locus YLR221C, strain rsa3, active compounds read low",0.962 (inactive)
same,normalized growth,"locus YLR258W, strain gsy2, active compounds read low",0.961 (inactive)
same,normalized growth,"locus YLR262C, strain YPT6 (second series), active compounds read low",0.832 (active)
same,normalized growth,"locus YLR320W, strain mms22, active compounds read low",0.99 (inactive)
same,normalized growth,"locus YLR342W, strain FKS1, active compounds read low",0.923 (inactive)
same,normalized growth,"locus YLR357W, strain rsc2, active compounds read low",1.03 (inactive)
same,normalized growth,"locus YLR370C, strain arc18, active compounds read low",0.945 (inactive)
same,normalized growth,"locus YLR384C, strain iki3, active compounds read low",0.934 (inactive)
same,normalized growth,"locus YML120C, strain ndi1, active compounds read low",0.963 (inactive)
same,normalized growth,"locus YMR058W, strain fet3, active compounds read low",0.935 (inactive)
same,normalized growth,"locus YMR125W, strain sto1, active compounds read low",0.988 (inactive)
same,normalized growth,"locus YMR129W, active compounds read low",0.889 (active)
same,normalized growth,"locus YMR205C, strain PFK2, active compounds read low",1 (inactive)
same,normalized growth,"locus YMR231W, strain pep5, active compounds read low",0.933 (inactive)
same,normalized growth,"locus YNL071W, strain lat1, active compounds read low",0.929 (inactive)
same,normalized growth,"locus YNL128W, strain TEP1, active compounds read low",0.973 (inactive)
same,normalized growth,"locus YNL175C, strain NOP13, active compounds read low",0.935 (inactive)
same,normalized growth,"locus YNL183C, strain NPR1, active compounds read low",0.367 (active)
same,normalized growth,"locus YNL197C, strain WHI3, active compounds read low",0.927 (inactive)
same,normalized growth,"locus YNL209W, strain ssb2, active compounds read low",0.949 (inactive)
same,normalized growth,"locus YNL224C, strain SQS1, active compounds read low",0.94 (inactive)
same,normalized growth,"locus YNL248C, strain rpa49, active compounds read low",0.99 (inactive)
same,normalized growth,"locus YNL322C, strain KRE1 (second series), active compounds read low",0.871 (active)
same,normalized growth,"locus YNR049C, strain mso1, active compounds read low",0.922 (inactive)
same,normalized growth,"locus YOR001W, strain rrp6, active compounds read low",0.951 (inactive)
same,normalized growth,"locus YOR070C, strain gyp1, active compounds read low",0.945 (inactive)
same,normalized growth,"locus YOR080W, strain dia2, active compounds read low",0.959 (inactive)
same,normalized growth,"locus YOR083W, strain WHI5 (second series), active compounds read low",0.982 (inactive)
same,normalized growth,"locus YOR083W, strain WHI5, active compounds read low",0.929 (inactive)
same,normalized growth,"locus YOR106W, strain vam3, active compounds read low",0.956 (inactive)
same,normalized growth,"locus YOR231W, strain MKK1, active compounds read low",0.413 (active)
same,normalized growth,"locus YOR265W, strain rbl2, active compounds read low",0.941 (inactive)
same,normalized growth,"locus YOR270C, strain vph1, active compounds read low",0.97 (inactive)
same,normalized growth,"locus YOR290C, strain snf2, active compounds read low",0.934 (inactive)
same,normalized growth,"locus YPL051W, strain arl3, active compounds read low",0.933 (inactive)
same,normalized growth,"locus YPL055C, strain LGE1, active compounds read low",1.01 (inactive)
same,normalized growth,"locus YPL078C, strain atp4, active compounds read low",0.914 (inactive)
same,normalized growth,"locus YPL106C, strain sse1, active compounds read low",1.01 (inactive)
same,normalized growth,"locus YPL240C, strain hsp82, active compounds read low",0.924 (active)
same,normalized growth,"locus YPL256C, strain CLN2, active compounds read low",0.36 (active)
